Reference: PubChem BioAssay (NCI)
This is part of a sample that, as a whole, favours compounds with a hit. Of some 83,000 tested, about 20% had one in any assay.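 Each cell line was grown in a 96-well plate and treated with one concentration of compound for 48 hours. Values below 10 were considered active.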 Calls of active or inactive are those of the source.

These compounds were tested on MDA-MB-468 breast (assay: NCI-60 one-dose screen, 48 h (100 = growth as untreated, 0 = no growth, -100 = all killed)). Conditions: 10 µM unless noted.

| SMILES | growth |
| --- | --- |
| COc1ccc(/C=C2\c3cc(OC)c(OC)c(OC)c3CC[C@@H]2O)cc1F | 13.5% (inactive) |
| COc1ccc([C@@H]2[C@@H](Cl)C(=O)N2c2cc(OC)c(OC)c(OC)c2)cc1C | 18.9% (inactive) |
| CSc1nc(NCCO)c(C#N)c(-c2cccc(N)c2)n1 | 116% (inactive) |
| Cc1ccc(CNc2c3ccccc3nc3ccccc23)cc1 | 7.18% (active) |
| CC(=O)C1C(=O)C(=O)N(c2ccc(Cl)c(Cl)c2)C1=O (stereo not given) | 115% (inactive) |
| Fc1ccc(Nc2nc3nonc3nc2Nc2ccc(I)cc2)cc1 | -14.7% (active) |
| COc1ccc(-c2nc(Nc3nc4ccccc4[nH]3)nc(N)c2C#N)cc1 | 121% (inactive) |
| O=C(CSc1nc2ccccc2[nH]1)c1ccc(N2CCOCC2)cc1 | 87.6% (inactive) |
| CCN(CC)N=Nc1nn(C(=O)Nc2ccc(Cc3ccccc3)cc2)c2ccc(Cl)cc12 | 101% (inactive) |
| NC(N)=NS(=O)(=O)c1ccc(N=NC2C(=O)NN(c3ccccc3)C2=O)cc1 (stereo not given) | 96.6% (inactive) |
| CCOc1ccc(-c2nonc2NC(=O)c2cccc(C)c2)cc1OCC | 2.82% (active) |
| CN1CCN(CC#CCNC(=O)[C@]23CCC(C)(C)C[C@H]2C2=CC[C@@H]4[C@@]5(C)Cc6c([nH]c7ccccc67)C(C)(C)[C@@H]5CC[C@@]4(C)[C@]2(C)CC3)CC1 | 91.2% (inactive) |
| O=C1/C(=C/c2ccccc2)SC(=S)N1CCc1ccc(O)cc1 | 73.9% (inactive) |
| C=CCn1c(SCC(=O)Nc2ccc(C(=O)/C=C/c3cccc([N+](=O)[O-])c3)cc2)nnc1-c1c[nH]c2ccccc12 | 81.9% (inactive) |
| CCCCCCCCCCCCCCCCCC1=NC(C)(C)CN1CCO | -69% (active) |
| O=S(=O)(Nc1ccc(Cl)cc1)c1ccc(-c2cnc(C3CC3)o2)cc1 | -27.7% (active) |
| COc1ccc(NC(=O)C(=O)c2c[nH]c3ccc(F)cc23)cc1 | 95.3% (inactive) |
| CC(C)[N+](C)(CCOC(COc1ccccc1)COc1ccccc1)C(C)C | 12.8% (inactive) |
| c1ccc2c(c1)CN(CCCN1CCOCC1)C2 | 89.7% (inactive) |
| CCSc1nc(-c2ccco2)n2nc(-c3ccco3)cc2n1 | -67.7% (active) |

| SMILES | growth |
| --- | --- |
| O=C1/C(=C/c2ccc(-c3ccccc3C(F)(F)F)o2)SC(=S)N1CCc1ccc(O)cc1 | 28.8% (inactive) |
| Cc1ccc(S(=O)(=O)N(CC[C@@H]2C[C@H]2c2cc3ccccc3o2)C(=O)NC2CCCCC2)cc1 | 95.3% (inactive) |
| Cc1ccsc1C(=O)CC(=O)C(F)(F)C(F)(F)C(F)(F)F | 112% (inactive) |
| O=C(O)CSc1ccc(NCc2oc(CO)cc(=O)c2O)cc1 | 108% (inactive) |
| Cc1ccc(N2C(=O)c3cccc4c(N)c(S(=O)(=O)O)cc(c34)C2=O)cc1 | 113% (inactive) |
| CCOP(=O)(OCC)/C(C#N)=C/c1c(C)[nH]c2ccccc12 | 99.7% (inactive) |
| Cc1ccc(-c2nc(SCc3nc4cc(Cl)c(Cl)cc4[nH]3)[nH]c(=O)c2C#N)cc1 | 116% (inactive) |
| CCCCCCCCCCCCNC(=O)[C@H]1CSC(c2cc3ccccc3s2)N1 (stereo not given in full) | -57.9% (active) |
| O=C1CSC(=O)N1Cc1cc2ccccc2nc1Cl | 97.8% (inactive) |
| CC(C)COC(=O)COC(=O)OCCOCCOC(=O)OCC(=O)OCC(C)C | 105% (inactive) |
| O=C1Nc2c(ccc(Cl)c2Cl)/C1=C/c1ccc(O)cc1 | 62% (inactive) |
| COc1ccccc1N1CCCCC1 | 118% (inactive) |
| O=S(=O)(NCCO)c1ccc(OCCOc2ccc(S(=O)(=O)NCCO)cc2)cc1 | 95.3% (inactive) |
| C=CC(C)(O)CC/C=C(\CO)C(=O)OC1C(C)OC(O[C@](C)(C=C)CC/C=C(\CO)C(=O)O[C@H]2C[C@@]3(C(=O)OC4OC(CO)C(O)C(O)C4OC4OC(C)C(OC5OC(CO)C(O)C5O)C(OC5OC(CO)C(O)C(O)C5O)C4O)C(CC2(C)C)C2=CCC4[C@@]5(C)CC[C@H](OC6OC(COC7OC(C)C(O)C(O)C7OC7OCC(O)C(O)C7O)C(O)C(O)C6NC(C)=O)C(C)(C)C5CC[C@@]4(C)[C@]2(C)C[C@H]3O)C(O)C1O (stereo not given in full) | 19.9% (inactive) |
| O=C(NCCO)C(F)(F)F | 116% (inactive) |
| NC(=NCCCOc1ccc(F)cc1)Nc1ccc(I)cc1 | 27.8% (inactive) |
| CC(C)Sc1nc(NN)c(C#N)c(-c2ccccc2)n1 | 113% (inactive) |
| C=C(C[C@@](O)(C(=O)Oc1ccccc1)C(=O)C1CCCCC1)c1ccccc1 | 85.3% (inactive) |
| COc1cc(/C=C/C(=O)N2CCN(C(=O)c3cc(OC)c(OC)c(OC)c3)CC2)ccc1OCCCOc1cc2c(cc1OC)C(=O)N1CCC[C@H]1C=N2 | -34.6% (active) |
| COc1ccc(-c2cncn2-c2ccc(-c3nc4cc(OC)c(OC)c(OC)c4s3)cc2)cc1N | 78.4% (inactive) |
